# Experimental data: the supplement of paper PMC8728848
# The entries come from a sample that favours the strongest signals as a whole.
# Tests used:
# Assay in all cases: glycan array binding signal (z-score within array); higher = stronger binding
# Details in all cases: glycan notation: IUPAC condensed, linker removed
# [1] = molecular target: Fuc(a1-2)Gal(b1-3)GalNAc(b1-3)Gal(a1-4)Gal(b1-4)Glc
# Summary of the method: (§1)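 Glycan array data came from 3228 arrays in the Consortium for Functional Glycomics database, and only arrays with an available protein sequence were kept. Glycan names were put into IUPAC-condensed notation, and columns mapping to the same glycan were averaged. The binding signal is a within-array Z-score, averaged across arrays of one protein sequence run at different concentrations or buffers and across linkers. A negative Z-score can be read as non-binding.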
# [2] = molecular target: Fuc(a1-2)Gal(b1-3)GlcNAc(b1-3)[Gal(b1-4)GlcNAc(b1-6)]Gal(b1-4)Glc
# Summary of the method: as §1
# [3] = molecular target: Fuc(a1-2)Gal(b1-3)[Fuc(a1-4)]GlcNAc(b1-3)[Fuc(a1-3)[Gal(b1-4)]GlcNAc(b1-6)]Gal(b1-4)Glc
# Summary of the method: as §1
# [4] = molecular target: Fuc(a1-2)[Gal(a1-3)]Gal(b1-3)GlcNAc(b1-2)Man(a1-3)[Fuc(a1-2)[Gal(a1-3)]Gal(b1-3)GlcNAc(b1-2)Man(a1-6)]Man(b1-4)GlcNAc(b1-4)[Fuc(a1-6)]GlcNAc
# Summary of the method: as §1
# [5] = molecular target: Fuc(a1-2)[Gal(a1-3)]Gal(b1-4)GlcNAc(b1-2)Man(a1-3)[Fuc(a1-2)[Gal(a1-3)]Gal(b1-4)GlcNAc(b1-2)Man(a1-6)]Man(b1-4)GlcNAc(b1-4)GlcNAc
# Summary of the method: as §1
# [6] = molecular target: Fuc(a1-2)[GalNAc(a1-3)]Gal(b1-3)GlcNAc(b1-2)Man(a1-3)[Fuc(a1-2)[GalNAc(a1-3)]Gal(b1-3)GlcNAc(b1-2)Man(a1-6)]Man(b1-4)GlcNAc(b1-4)[Fuc(a1-6)]GlcNAc
# Summary of the method: as §1
# [7] = molecular target: Fuc(a1-2)[GalNAc(a1-3)]Gal(b1-4)Glc
# Summary of the method: as §1
# [8] = molecular target: Fuc(a1-2)[GalNAc(a1-3)]Gal(b1-4)GlcNAc(b1-3)[Fuc(a1-2)[GalNAc(a1-3)]Gal(b1-4)GlcNAc(b1-6)]GalNAc
# Summary of the method: as §1
# [9] = molecular target: Fuc(a1-2)[GalNAc(a1-3)]Gal(b1-4)[Fuc(a1-3)]GlcNAc
# Summary of the method: as §1
# [10] = molecular target: Fuc(a1-3)GlcNAc
# Summary of the method: as §1
# [11] = molecular target: Fuc(a1-3)[GalNAc(b1-4)]GlcNAc
# Summary of the method: as §1
# [12] = molecular target: Fuc(a1-4)GlcNAc
# Summary of the method: as §1
# [13] = molecular target: Gal(a1-3)Gal(b1-3)[Fuc(a1-4)]GlcNAc(b1-2)Man(a1-3)[Gal(a1-3)Gal(b1-3)[Fuc(a1-4)]GlcNAc(b1-2)Man(a1-6)]Man(b1-4)GlcNAc(b1-4)GlcNAc
# Summary of the method: as §1
# [14] = molecular target: Gal(b1-3)[Fuc(a1-4)]GlcNAc(b1-2)Man(a1-3)[Gal(b1-3)[Fuc(a1-4)]GlcNAc(b1-2)Man(a1-6)]Man(b1-4)GlcNAc(b1-4)[Fuc(a1-6)]GlcNAc
# Summary of the method: as §1
# [15] = molecular target: Gal(b1-4)GlcNAc(b1-2)[Gal(b1-4)GlcNAc(b1-4)]Man(a1-3)[Gal(b1-4)GlcNAc(b1-2)[Gal(b1-4)GlcNAc(b1-6)]Man(a1-6)]Man(b1-4)GlcNAc(b1-4)GlcNAc
# Summary of the method: as §1
# [16] = molecular target: Gal(b1-4)GlcNAc(b1-2)[Gal(b1-4)GlcNAc(b1-4)]Man(a1-3)[GlcNAc(b1-4)][Gal(b1-4)GlcNAc(b1-2)Man(a1-6)]Man(b1-4)GlcNAc(b1-4)GlcNAc
# Summary of the method: as §1
# [17] = molecular target: Gal(b1-4)GlcNAc(b1-3)Gal(b1-3)GalNAc
# Summary of the method: as §1
# [18] = molecular target: Gal(b1-4)GlcNAc(b1-6)[Gal(b1-3)]GalNAc
# Summary of the method: as §1
# [19] = molecular target: Gal(b1-4)GlcNAc(b1-6)[Gal(b1-4)GlcNAc(b1-3)]GalNAc
# Summary of the method: as §1
# [20] = molecular target: Gal3S(b1-3)GalNAc
# Summary of the method: as §1
# [21] = molecular target: Gal6S(b1-4)Glc6S
# Summary of the method: as §1
# [22] = molecular target: GalNAc3S(b1-4)[Fuc(a1-3)]GlcNAc
# Summary of the method: as §1
# [23] = molecular target: Glc(a1-4)Glc
# Summary of the method: as §1
# [24] = molecular target: GlcNAc(a1-4)Gal(b1-4)GlcNAc(b1-3)Gal(b1-4)GlcNAc
# Summary of the method: as §1
# [25] = molecular target: GlcNAc(b1-3)Gal(b1-4)GlcNAc(b1-2)Man(a1-3)[GlcNAc(b1-3)Gal(b1-4)GlcNAc(b1-2)Man(a1-6)]Man(b1-4)GlcNAc(b1-4)GlcNAc
# Summary of the method: as §1
# [26] = molecular target: GlcNAc(b1-3)Gal(b1-4)GlcNAc(b1-3)GalNAc
# Summary of the method: as §1
# [27] = molecular target: GlcNAc(b1-3)Gal(b1-4)GlcNAc(b1-3)[GlcNAc(b1-3)Gal(b1-4)GlcNAc(b1-3)]GalNAc
# Summary of the method: as §1
# [28] = molecular target: GlcNAc(b1-3)Gal(b1-4)GlcNAc(b1-6)[Gal(b1-3)]GalNAc
# Summary of the method: as §1
# [29] = molecular target: GlcNAc(b1-6)Gal(b1-4)GlcNAc
# Summary of the method: as §1
# [30] = molecular target: Man(a1-2)Man(a1-3)[Man(a1-2)Man(a1-6)]Man(a1-6)[Man(a1-2)Man(a1-2)Man(a1-3)]Man(b1-4)GlcNAc(b1-4)GlcNAc
# Summary of the method: as §1
# [31] = molecular target: Man(a1-2)Man(a1-3)[Man(a1-6)]Man(a1-6)[Man(a1-2)Man(a1-3)]Man(b1-4)GlcNAc(b1-4)GlcNAc
# Summary of the method: as §1
# [32] = molecular target: Man(a1-2)Man(a1-6)[Man(a1-3)]Man(a1-6)[Man(a1-2)Man(a1-2)Man(a1-3)]Man(b1-4)GlcNAc(b1-4)GlcNAc
# Summary of the method: as §1
# [33] = molecular target: Man(a1-3)[Man(a1-6)]Man(a1-6)[Man(a1-2)Man(a1-3)]Man(b1-4)GlcNAc(b1-4)GlcNAc
# Summary of the method: as §1
# [34] = molecular target: Man(a1-3)[Man(a1-6)]Man(a1-6)[Man(a1-3)]Man
# Summary of the method: as §1
# [35] = molecular target: Man(a1-3)[Man(a1-6)]Man(a1-6)[Man(a1-3)]Man(b1-4)GlcNAc(b1-4)GlcNAc
# Summary of the method: as §1
# [36] = molecular target: Neu5Ac(a2-3)Gal(b1-3)[Fuc(a1-4)]GlcNAc
# Summary of the method: as §1
# [37] = molecular target: Neu5Ac(a2-3)Gal(b1-4)[Fuc(a1-3)]GlcNAc(b1-3)Gal
# Summary of the method: as §1
# [38] = molecular target: Neu5Ac(a2-6)Gal(b1-4)GlcNAc(b1-2)Man(a1-3)[GlcNAc(b1-2)Man(a1-6)]Man(b1-4)GlcNAc(b1-4)GlcNAc
# Summary of the method: as §1
# [39] = molecular target: Neu5Ac(a2-6)Gal(b1-4)GlcNAc(b1-3)Gal(b1-4)GlcNAc(b1-6)[Gal(b1-3)]GalNAc
# Summary of the method: as §1
# [40] = molecular target: Neu5Ac(a2-6)Gal(b1-4)GlcNAc(b1-6)[Gal(b1-3)]GalNAc
# Summary of the method: as §1
# [41] = molecular target: Neu5Gc(a2-6)GalNAc
# Summary of the method: as §1
binder,measurement,setting,value
PFL (Pseudomonas fluorescens) (protein) MSKYAVANQWGGSSAPWHPGGTWVLGARDNQNVVAIEIKSGDGGKSFTGTMTYAGEGPIGFKAQRTGQNQYNVENQWGGNDAPWHPGGKWVIGGRDNQNVIALSVTSSDGGKNLSGTNTYANEGPIGFRGQIE,glycan array binding signal (z-score),[1],-0.111
same,glycan array binding signal (z-score),[2],-0.11
same,glycan array binding signal (z-score),[3],-0.113
same,glycan array binding signal (z-score),[4],0.415
same,glycan array binding signal (z-score),[5],-0.073
same,glycan array binding signal (z-score),[6],0.249
same,glycan array binding signal (z-score),[7],-0.112
same,glycan array binding signal (z-score),[8],-0.103
same,glycan array binding signal (z-score),[9],-0.111
same,glycan array binding signal (z-score),[10],-0.12
same,glycan array binding signal (z-score),[11],-0.105
same,glycan array binding signal (z-score),[12],-0.116
same,glycan array binding signal (z-score),[13],0.499
same,glycan array binding signal (z-score),[14],0.665
same,glycan array binding signal (z-score),[15],0.988
same,glycan array binding signal (z-score),[16],-0.117
same,glycan array binding signal (z-score),[17],-0.116
same,glycan array binding signal (z-score),[18],-0.113
same,glycan array binding signal (z-score),[19],-0.108
same,glycan array binding signal (z-score),[20],-0.116
same,glycan array binding signal (z-score),[21],-0.107
same,glycan array binding signal (z-score),[22],-0.116
same,glycan array binding signal (z-score),[23],-0.116
same,glycan array binding signal (z-score),[24],-0.117
same,glycan array binding signal (z-score),[25],-0.111
same,glycan array binding signal (z-score),[26],-0.112
same,glycan array binding signal (z-score),[27],-0.11
same,glycan array binding signal (z-score),[28],-0.115
same,glycan array binding signal (z-score),[29],-0.117
same,glycan array binding signal (z-score),[30],3.46
same,glycan array binding signal (z-score),[31],9.19
same,glycan array binding signal (z-score),[32],11.7
same,glycan array binding signal (z-score),[33],13.2
same,glycan array binding signal (z-score),[34],7.17
same,glycan array binding signal (z-score),[35],10.9
same,glycan array binding signal (z-score),[36],-0.12
same,glycan array binding signal (z-score),[37],-0.117
same,glycan array binding signal (z-score),[38],0.313
same,glycan array binding signal (z-score),[39],-0.118
same,glycan array binding signal (z-score),[40],-0.117
same,glycan array binding signal (z-score),[41],-0.114
